Laboratory results taken from PubChem BioAssay (NCI).
This is part of a sample that, as a whole, favours compounds with a hit. Of some 79,000 tested, about 15% had one in any assay. Activity calls are given as the source filed them. Cut-off read from the data, not from the text of the source: active = growth inhibition above about 70%; inactive = the rest.

Experiments:
[1] = NCI Yeast Anticancer Drug Screen. Data for the rad52 strain (AID 147);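 note: 0% = growth of vehicle-treated control cultures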; conditions: S. cerevisiae rad52 mutant growth inhibition, hits give high values
Procedure, shortened: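 Screen used a yeast mutant impaired in DNA repair. After compound exposure, growth was measured. Values reflect inhibition compared with vehicle-treated cells.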

[2] = NCI Yeast Anticancer Drug Screen. Data for the wt1 strain (AID 149);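 note: 0% = growth of vehicle-treated wt1 cultures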; conditions: S. cerevisiae wt1 strain (SPY 50644) growth inhibition, hits give high values
Procedure, shortened: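 wt1 yeast, compound-treated; % growth inhibition vs vehicle control.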

[3] = NCI Yeast Anticancer Drug Screen. Data for the rad50EPP+ strain (AID 151);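 note: 0% = growth of vehicle-treated control cultures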; conditions: S. cerevisiae rad50 mutant strain, hits give high values
Procedure, shortened: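 Exposing the rad50EPP+ strain to each compound, growth was compared with vehicle-only cultures to give inhibition.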

[4] = NCI Yeast Anticancer Drug Screen. Data for the rad50 strain (AID 155);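 note: 0% = growth of vehicle-only cultures of the same strain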; conditions: S. cerevisiae rad50 strain growth inhibition, hits give high values
Procedure, shortened: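 Genetically altered yeast (DNA repair pathway); compound treatment; growth inhibition vs vehicle ctrl.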

[5] = NCI Yeast Anticancer Drug Screen. Data for the mec2-1 strain (AID 157); conditions: S. cerevisiae mec2-1 strain, hits give high values
Procedure, shortened: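 Readout is yeast growth inhibition, normalised to vehicle-treated controls, in the mec2-1 strain exposed to compound.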

[6] = NCI Yeast Anticancer Drug Screen. Data for the rad14 strain (AID 159);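 note: 0% = growth of vehicle-treated control cultures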; conditions: S. cerevisiae rad14 strain growth inhibition, hits give high values
Procedure, shortened: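 Test compounds were applied to a repair-deficient yeast strain. Its growth was then compared with that of cultures given vehicle alone, and inhibition was expressed relative to those controls.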

[7] = NCI Yeast Anticancer Drug Screen. Data for the sgs1 mgt1 strain (AID 161);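 note: 0% = growth of cultures given vehicle only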; conditions: S. cerevisiae sgs1 mgt1 strain, hits give high values
Procedure, shortened: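 Compounds are added to genetically altered yeast, and growth is compared with cultures given vehicle alone to give percent inhibition.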

[8] = NCI Yeast Anticancer Drug Screen. Data for the CLN2oe strain (AID 163);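 note: 0% = growth of vehicle-only control cultures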; conditions: S. cerevisiae CLN2oe strain, hits give high values
Procedure, shortened: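 Values reflect how much compound exposure reduced yeast growth, referenced to vehicle-exposed cells. Assay organism is a strain with a defined genetic change affecting cell-cycle control.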

[9] = NCI Yeast Anticancer Drug Screen. Data for the cln2 rad14 strain (AID 165);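 note: 0% = growth equal to vehicle treated cultures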; conditions: S. cerevisiae cln2 rad14 strain, hits give high values
Procedure, shortened: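 Relative to vehicle controls, growth inhibition of compound-treated cln2 rad14 yeast was recorded.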

[10] = NCI Yeast Anticancer Drug Screen. Data for the bub3 strain (AID 167); conditions: S. cerevisiae bub3 mutant strain, hits give high values
Procedure, shortened: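 Yeast carrying a defined mutation is treated with each compound, and growth is compared with that of vehicle-exposed cells to give inhibition.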

[11] = NCI Yeast Anticancer Drug Screen. Data for the wt2 strain (AID 169);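 note: 0% = growth of vehicle-treated yeast cultures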; conditions: S. cerevisiae wt2 strain growth inhibition, hits give high values
Procedure, shortened: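 Values express reduction in yeast growth under compound treatment, referenced to vehicle-treated cells.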

[12] = NCI Yeast Anticancer Drug Screen. Data for the mlh1 strain (AID 171);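 note: 0% = growth of vehicle-treated control cultures of the same strain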; conditions: S. cerevisiae mlh1 strain growth inhibition, hits give high values
Procedure, shortened: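 Steps: expose the defined-mutant yeast strain to compound; expose a parallel culture to vehicle; measure growth; express compound effect as inhibition relative to the vehicle culture.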

[13] = NCI Yeast Anticancer Drug Screen. Data for the sgs1 strain (AID 173);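 note: 0% = growth of vehicle-only control cultures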; conditions: S. cerevisiae sgs1 mutant, hits give high values
Procedure, shortened: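 Treat defined-mutant yeast with compound; measure growth; calculate inhibition relative to vehicle-treated cells.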

[14] = NCI Yeast Anticancer Drug Screen. Data for the mlh1 rad18 strain (AID 175); conditions: S. cerevisiae mlh1 rad18 strain growth inhibition, hits give high values
Procedure, shortened: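 Test agents were incubated with a yeast strain of defined genotype (DNA damage repair defect). Inhibition of growth was derived by comparison with vehicle-exposed cultures.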

[15] = NCI Yeast Anticancer Drug Screen. Data for the rad18 strain (AID 177); conditions: S. cerevisiae rad18 mutant growth inhibition, hits give high values
Procedure, shortened: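 A genetically defined yeast mutant impaired in DNA damage repair was treated with test compounds, then its growth was measured against cultures receiving vehicle alone.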

[16] = at 5.0 µM (retest, dose inferred, filed as 0.5)
[17] = at 50.0 µM (retest, dose inferred, filed as 5.0)

Measured: growth inhibition

O=C(COC(=O)c1ccccc1)c1ccc(Br)cc1
inactive: [1]; at 1.2 µM 14% | [1]; at 3.7 µM 20% | [1]; at 11.0 µM 45% | [2]; at 1.2 µM 2% | [2]; at 3.7 µM -4% | [2]; at 11.0 µM 8% | [4]; at 1.2 µM 17% | [4]; at 3.7 µM 23% | [4]; [16] 31% | [4]; at 11.0 µM 68% | [5]; at 1.2 µM 4% | [5]; at 3.7 µM 7% | [5]; [16] 67% | [5]; at 11.0 µM 17% | [6]; at 1.2 µM 16% | [6]; at 3.7 µM 18% | [6]; at 11.0 µM 30% | [7]; [16] 58% | [8]; at 1.2 µM 0% | [8]; at 3.7 µM 13% | [8]; at 11.0 µM 64% | [9]; [16] 12% | [10]; at 1.2 µM 49% | [10]; at 3.7 µM 65% | [10]; [16] 41% | [11]; at 1.2 µM 16% | [11]; at 3.7 µM 63% | [12]; at 1.2 µM 12% | [12]; at 3.7 µM 17% | [12]; at 11.0 µM 38% | [13]; at 1.2 µM -12% | [13]; at 3.7 µM 10% | [14]; [16] 34% | [15]; at 1.2 µM 15% | [15]; at 3.7 µM 17% | [15]; at 11.0 µM 37%
active: [1]; at 33.0 µM 99% | [1]; at 100.0 µM 98% | [2]; at 33.0 µM 99% | [2]; at 100.0 µM 97% | [3]; at 1.2 µM 75% | [3]; at 3.7 µM 93% | [3]; at 11.0 µM 99% | [3]; at 33.0 µM 99% | [3]; at 100.0 µM 97% | [4]; at 33.0 µM 98% | [4]; [17] 99% | [4]; at 50.0 µM 98.8% | [4]; at 100.0 µM 97% | [5]; at 33.0 µM 99% | [5]; [17] 99% | [5]; at 50.0 µM 99.3% | [5]; at 100.0 µM 99% | [6]; at 33.0 µM 99% | [6]; at 100.0 µM 98% | [7]; [17] 99% | [7]; at 50.0 µM 99.4% | [8]; at 33.0 µM 99% | [8]; at 100.0 µM 97% | [9]; [17] 99% | [9]; at 50.0 µM 98.8% | [10]; at 11.0 µM 100% | [10]; at 33.0 µM 99% | [10]; [17] 99% | [10]; at 50.0 µM 99.7% | [10]; at 100.0 µM 99% | [11]; at 11.0 µM 96% | [11]; at 33.0 µM 100% | [11]; at 100.0 µM 99% | [12]; at 33.0 µM 99% | [12]; at 100.0 µM 98% | [13]; at 11.0 µM 90% | [13]; at 33.0 µM 99% | [13]; at 100.0 µM 99% | [14]; [17] 99% | [14]; at 50.0 µM 99.2% | [15]; at 33.0 µM 99% | [15]; at 100.0 µM 98%

c1ccc(Cc2cc(-c3ccccc3)n[nH]2)cc1
inactive: [1]; at 1.2 µM -7% | [1]; at 3.7 µM -5% | [1]; at 11.0 µM -12% | [1]; at 33.0 µM 0% | [1]; at 100.0 µM 59% | [2]; at 1.2 µM -6% | [2]; at 3.7 µM -10% | [2]; at 11.0 µM -15% | [2]; at 33.0 µM -16% | [2]; at 100.0 µM 44% | [3]; at 1.2 µM -3% | [3]; at 3.7 µM 1% | [3]; at 11.0 µM 5% | [3]; at 33.0 µM 22% | [3]; at 100.0 µM 58% | [4]; at 1.2 µM -10% | [4]; at 3.7 µM -19% | [4]; [16] -136% | [4]; at 11.0 µM 7% | [4]; at 33.0 µM 5% | [4]; [17] 31% | [4]; at 100.0 µM 60% | [5]; at 1.2 µM 2% | [5]; at 3.7 µM -4% | [5]; [16] -51% | [5]; at 11.0 µM -23% | [5]; at 33.0 µM -11% | [5]; [17] -13% | [5]; at 100.0 µM 43% | [6]; at 1.2 µM -3% | [6]; at 3.7 µM -4% | [6]; at 11.0 µM -7% | [6]; at 33.0 µM 6% | [6]; at 100.0 µM 58% | [7]; [16] -64% | [7]; [17] 46% | [8]; at 1.2 µM -8% | [8]; at 3.7 µM -8% | [8]; at 11.0 µM -14% | [8]; at 33.0 µM 0% | [8]; at 100.0 µM 55% | [9]; [16] -72% | [9]; [17] -13% | [10]; at 1.2 µM -15% | [10]; at 3.7 µM -5% | [10]; [16] -59% | [10]; at 11.0 µM 9% | [10]; at 33.0 µM 37% | [10]; [17] 62% | [11]; at 1.2 µM -3% | [11]; at 3.7 µM -4% | [11]; at 11.0 µM -7% | [11]; at 33.0 µM 10% | [11]; at 100.0 µM 52% | [12]; at 1.2 µM 4% | [12]; at 3.7 µM -12% | [12]; at 11.0 µM -11% | [12]; at 33.0 µM 5% | [12]; at 100.0 µM 55% | [13]; at 1.2 µM -3% | [13]; at 3.7 µM -11% | [13]; at 11.0 µM -5% | [13]; at 33.0 µM 27% | [13]; at 100.0 µM 69% | [14]; [16] -125% | [14]; [17] 9% | [15]; at 1.2 µM -5% | [15]; at 3.7 µM -4% | [15]; at 11.0 µM -1% | [15]; at 33.0 µM 19% | [15]; at 100.0 µM 61%
active: [4]; at 50.0 µM 97% | [5]; at 50.0 µM 97% | [7]; at 50.0 µM 89.8% | [9]; at 50.0 µM 70.4% | [10]; at 50.0 µM 93.8% | [10]; at 100.0 µM 80% | [14]; at 50.0 µM 96.8%
